Laboratory results as given in PubChem BioAssay (Tox21).
Unmarked numbers belong to inactive results. Results filed as inconclusive are left out. Where a call stands in place of a potency, no number is given. Calls of active or inactive are those of the source. Unless noted, the call rests on the fitted dose curve; in most records, active means well fitted curve in the direction sought with a large enough effect in the repeat runs; inconclusive means weak or mixed curves; inactive means no such curve, though single readings can be large; an effect the other way counts as inactive or inconclusive.

What was measured:
[1] = qHTS assay to identify small molecule antagonists of the estrogen related receptor (ERR) signaling pathway from Tox21 library - cell viability counter screen (AID 1224834); further: nearly all actives have a fitted effect of over 30% in size
Method in brief: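 Seeded ERR cells were rested 6 h at 37 C/5% CO2 before compounds, positive and negative controls or DMSO were added. Incubation continued for 17.5 h, and viability was then quantified by CellTiter-Fluor fluorescence.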

[2] = molecular target: Luciferin 4-monooxygenase (Photinus pyralis) (UniProt P08659); assay: qHTS assay to identify small molecule inhibitors of firefly luciferase (AID 1224835); further: nearly all actives have a fitted effect of over 25% in size; further: potency means the concentration at half of the fitted maximal effect
Method in brief: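 Quantitative HTS format; KM concentrations of both substrates. Purified P. pyralis FLuc activity quantified from luminescence images.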

[3] = qHTS assay to identify small molecule agonists of the constitutive androstane receptor (CAR) signaling pathway - cell viability counter screen (AID 1224836); further: nearly all actives have a fitted effect of over 45% in size
Method in brief: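 HepG2 cells stably carrying hCAR and a CYP2B6-2.2kb reporter were plated 4 h, then given compounds at 15 concentrations plus PK11195 (final 0.75 uM). After 23 h at 37 C, viability was read by CellTiter-Fluor fluorescence.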

[4] = qHTS assay to identify small molecule antagonists of the constitutive androstane receptor (CAR) signaling pathway - cell viability counter screen (AID 1224837); further: nearly all actives have a fitted effect of over 45% in size
Method in brief: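 To flag cytotoxic false antagonists, HepG2 hCAR/CYP2B6-2.2kb cells were treated 23 hr with 15-concentration compound series and 50 nM CITCO at 37 C/5% CO2; CellTiter-Fluor fluorescence was the measured end point.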

[5] = molecular target: Nuclear receptor subfamily 1 group I member 3 (Homo sapiens) (UniProt Q14994); assay: qHTS assay to identify small molecule antagonists of the constitutive androstane receptor (CAR) signaling pathway (AID 1224838); further: nearly all actives have a fitted effect of over 40% in size
Method in brief: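 Human hepatoma HepG2 cells expressing hCAR and a CYP2B6 promoter (2.2 kb) luciferase construct; compound titration (15 points) with 50 nM CITCO final, 24 h at 37 C/5% CO2; luminescence via ONE-Glo after 30 min at room temperature.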

[6] = molecular target: Nuclear receptor subfamily 1 group I member 3 (Homo sapiens) (UniProt Q14994); assay: qHTS assay to identify small molecule agonists of the constitutive androstane receptor (CAR) signaling pathway (AID 1224839);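 further: HepG2 cells stably carrying human CAR and a CYP2B6 luciferase reporter; nearly all actives have a fitted effect of over 15% in size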
Method in brief: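 HepG2 cells stably expressing hCAR and a CYP2B6-2.2kb luciferase reporter were treated with compounds at 15 concentrations plus 0.75 uM PK11195 (final) for 24 h at 37 C; luminescence was read after ONE-Glo addition.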

[7] = qHTS assay to identify small molecule antagonists of the estrogen related receptor signaling pathway with the pleiotropic PPARgamma coactivator (PGC) from Tox21 10K library - cell viability counter screen (AID 1224840; active means well fitted cell-killing curve with a large enough effect in the repeat runs, not every such curve was filed as active; further: nearly all actives have a fitted effect of over 40% in size)
Method in brief: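 Seeded PGC/ERR cells (2,000/well, 6 h, 37 C/5% CO2) get compound by pin tool; 17.5 h incubation at 37 C; CellTiter-Fluor added, 30 min, fluorescence measured.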

[8] = molecular target: Thyrotropin receptor (Homo sapiens) (UniProt P16473); assay: qHTS assay to identify small molecule agonists of the thyroid stimulating hormone receptor (TSHR) signaling pathway (AID 1224843; calls by dose curve; further: nearly all actives have a fitted effect of over 45% in size)
Method in brief: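 Using 15 concentrations per compound in triplicate, cAMP production was monitored in TSHR-HEK293 cells after 30 min compound incubation at RT; HTRF reagents followed, with fluorescence intensity recorded after 1 h.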

[9] = qHTS assay to identify small molecule agonists of the hypoxia (HIF-1) signaling pathway - cell viability counter screen (AID 1224844; calls by dose curve; further: nearly all actives have a fitted effect of over 50% in size)
Method in brief: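 HRE-bla ME-180; 0.5% dFBS; cpd 17 h, 37C, 5% CO2; CellTiter-Glo lum., 30 min RT, post-FRET read, same wells.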

[10] = qHTS assay to identify small molecule agonists of H2AX (AID 1224845; active means well fitted activation curve with a large enough effect in the signal ratio in the repeat runs, not every such curve was filed as active; the % refers to the signal ratio)
Method in brief: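 Wild-type CHO-K1 cells plated overnight, then exposed 3 hr at 37C to compounds at 15 concentrations (0.76% DMSO). Lysed, then HTRF anti-pH2AX(S139)-cryptate/anti-H2AX-d2 detection after 24 hr at room temperature; emissions 665 and 620 nm.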

[11] = qHTS assay to identify small molecule agonists of the hypoxia (HIF-1) signaling pathway (AID 1224846; active means well fitted activation curve with a large enough effect in the signal ratio in the repeat runs, not every such curve was filed as active; the % refers to the signal ratio)
Method in brief: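 Reporter induction in HRE-bla ME-180 cells is taken as agonism: cells sit 5 hrs after plating, receive compounds or DMSO only, incubate 17 hrs at 37C under 5% CO2, and are loaded with CCF4-AM for beta-lactamase FRET measurement.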

[12] = qHTS assay to identify small molecule agonists of H2AX - cell viability counter screen (AID 1224847; calls by dose curve; further: top concentration of the series differs between compounds; nearly all actives have a fitted effect of over 30% in size)
Method in brief: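 Wild-type CHO-K1 cells (10% FBS medium) were plated overnight at 37C, exposed to compounds at 15 concentrations for 3 hr at 37C (0.76% DMSO final), and viability was read as CellTiter-Glo luminescence after 30 min at room temperature.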

[13] = qHTS RealTime-Glo MT Cell Viability Assay in HepG2 cells - 24 hour (AID 1224867); further: nearly all actives have a fitted effect of over 50% in size
Method in brief: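 HepG2 suspension premixed with RealTime-Glo reagents is plated at 600 cells per well and left 5 h at 37 C/5% CO2. Compounds in DMSO then go in, and bioluminescence reflecting viable cell number is recorded over 40 h.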

[14] = qHTS RealTime-Glo MT Cell Viability Assay in HEK293 cells - 32 hour (AID 1224868); further: top concentration of the series differs between compounds; nearly all actives have a fitted effect of over 50% in size
Method in brief: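 Reads taken at 0, 8, 16, 24, 32 and 40 h from the same wells. HEK293 cells (600/well) carried RealTime-Glo reagents from seeding, with compound added after a 5 h settle at 37 C.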

[15] = A CellTox Green Cytotoxicity Assay to monitor cytotoxicity in HEK293 cells - 0 hour (AID 1224869); further: nearly all actives have a fitted effect of over 50% in size
Method in brief: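 Tox21 screen in HEK293: membrane-impermeant cyanine dye fluoresces on binding dead-cell DNA; compound pinned 5 h post-seeding, plates held at 37 C, signal read repeatedly through 40 h.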

[16] = qHTS assay to identify small molecule agonists of the estrogen related receptor signaling pathway with the pleiotropic PPARgamma coactivator (PGC) from Tox21 10K library (AID 1224842); further: nearly all actives have a fitted effect of over 15% in size
Method in brief: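 PGC/ERR reporter cells (NTP line) were seeded 2,000 per well, rested 6 h at 37 C/5% CO2, then pin-dosed with compounds in DMSO for 18 h at 37 C; luciferase read by One-Glo luminescence after 30 min at room temperature.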

[17] = qHTS assay to identify small molecule antagonists of the estrogen related receptor (ERR) signaling pathway from Tox21 library (AID 1224848); further: nearly all actives have a fitted effect of over 50% in size
Method in brief: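 Tox21 10K compounds in DMSO tested for ERR pathway antagonism in NTP's ERR cell line; 18 h, 37 C exposure; ONE-Glo luminescence.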

[18] = qHTS assay to identify small molecule agonists of the estrogen related receptor (ERR) signaling pathway from Tox21 library (AID 1224849; calls by dose curve; further: nearly all actives have a fitted effect of over 15% in size); conditions: ERR reporter cell line, ONE-Glo luciferase, 18 h; at 92.4 µM (top of the series) unless noted
Method in brief: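 Tox21 compounds tested for ERR agonism in an NTP reporter cell line: 18 h treatment at 37 C, then ONE-Glo luminescence.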

Chain of Nuclear receptor subfamily 1 group I member 3 (Homo sapiens) (Q14994 whole entry, looked up): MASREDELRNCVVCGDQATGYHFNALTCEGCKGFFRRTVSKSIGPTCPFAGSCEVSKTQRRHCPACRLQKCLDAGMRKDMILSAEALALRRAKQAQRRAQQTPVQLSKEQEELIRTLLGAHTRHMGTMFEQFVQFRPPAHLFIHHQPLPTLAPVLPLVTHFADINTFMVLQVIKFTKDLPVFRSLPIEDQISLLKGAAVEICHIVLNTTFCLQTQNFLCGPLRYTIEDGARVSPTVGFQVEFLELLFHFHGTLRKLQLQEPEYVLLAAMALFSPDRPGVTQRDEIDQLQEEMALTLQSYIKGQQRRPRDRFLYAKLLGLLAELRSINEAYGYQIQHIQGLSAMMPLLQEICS
Chain of Thyrotropin receptor (Homo sapiens) (P16473 whole entry, looked up): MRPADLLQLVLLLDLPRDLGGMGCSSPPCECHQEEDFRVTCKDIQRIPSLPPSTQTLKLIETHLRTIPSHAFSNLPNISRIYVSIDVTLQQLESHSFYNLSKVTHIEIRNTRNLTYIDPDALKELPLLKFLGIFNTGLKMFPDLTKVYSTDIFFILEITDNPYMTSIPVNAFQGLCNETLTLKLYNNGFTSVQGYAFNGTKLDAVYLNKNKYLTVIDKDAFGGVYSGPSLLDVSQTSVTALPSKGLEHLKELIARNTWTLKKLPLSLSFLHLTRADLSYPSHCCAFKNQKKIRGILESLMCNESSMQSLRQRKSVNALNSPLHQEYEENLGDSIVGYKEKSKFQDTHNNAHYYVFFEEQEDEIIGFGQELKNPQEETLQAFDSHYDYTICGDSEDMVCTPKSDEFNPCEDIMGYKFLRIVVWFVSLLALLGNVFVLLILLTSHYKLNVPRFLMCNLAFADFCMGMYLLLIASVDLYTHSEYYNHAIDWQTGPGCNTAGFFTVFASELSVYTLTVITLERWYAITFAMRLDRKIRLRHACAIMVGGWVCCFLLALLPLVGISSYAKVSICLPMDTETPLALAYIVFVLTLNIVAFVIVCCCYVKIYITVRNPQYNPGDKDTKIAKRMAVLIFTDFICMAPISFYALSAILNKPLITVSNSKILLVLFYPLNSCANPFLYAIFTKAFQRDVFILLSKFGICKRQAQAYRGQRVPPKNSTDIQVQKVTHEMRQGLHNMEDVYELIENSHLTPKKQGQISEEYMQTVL
Chain of Luciferin 4-monooxygenase (Photinus pyralis) (P08659 whole entry, looked up): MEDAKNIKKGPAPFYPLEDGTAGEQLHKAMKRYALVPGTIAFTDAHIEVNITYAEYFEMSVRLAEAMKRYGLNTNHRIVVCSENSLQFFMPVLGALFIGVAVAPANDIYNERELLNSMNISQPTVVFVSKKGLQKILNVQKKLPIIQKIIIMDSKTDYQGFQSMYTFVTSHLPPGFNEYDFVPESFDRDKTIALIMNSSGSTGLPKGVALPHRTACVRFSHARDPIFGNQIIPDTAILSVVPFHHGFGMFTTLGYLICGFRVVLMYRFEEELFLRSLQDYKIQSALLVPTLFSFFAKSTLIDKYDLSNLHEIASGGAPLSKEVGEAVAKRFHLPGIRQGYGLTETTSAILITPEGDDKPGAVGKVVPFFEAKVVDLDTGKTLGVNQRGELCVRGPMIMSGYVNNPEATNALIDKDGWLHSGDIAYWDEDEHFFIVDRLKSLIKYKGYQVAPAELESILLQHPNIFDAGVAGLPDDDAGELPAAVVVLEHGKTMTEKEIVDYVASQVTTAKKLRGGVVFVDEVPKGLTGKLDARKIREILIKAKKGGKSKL

Row | Structure (SMILES) | Potency [1] | Potency [2] | Potency [3] | Potency [4] | outcome [5] | Potency [6] | outcome [7] | Potency [8] | outcome [9] | outcome [10] | outcome [11] | Potency [12] | outcome [13] | Potency [14] | outcome [15] | outcome [16] | Potency [17] | activity change, positive = activation [18] [%]
1 | CC(C)(C)c1nnc(NS(=O)(=O)c2ccc(N)cc2)s1 | inactive | inactive | inactive | inactive | inactive | inactive | inactive | inactive | inactive | inactive | inactive | inactive | inactive | inactive | inactive | – | – | –
2 | ClCCCl | inactive | inactive | inactive | inactive | inactive | inactive | inactive | – | inactive | inactive | inactive | inactive | inactive | inactive | inactive | inactive | inactive | 12.2
3 | Nc1ncnc(Nc2ccccc2)n1 | inactive | inactive | inactive | inactive | inactive | – | inactive | inactive | inactive | inactive | inactive | inactive | inactive | inactive | inactive | – | – | –
4 | CCOC(=O)/C=C/c1ccccc1 | inactive | 35.6 µM (active) | inactive | inactive | inactive | inactive | inactive | inactive | inactive | inactive | inactive | inactive | inactive | inactive | inactive | – | – | –
5 | c1ccc2nccnc2c1 | inactive | inactive | inactive | inactive | inactive | inactive | inactive | inactive | inactive | inactive | inactive | inactive | inactive | inactive | inactive | – | – | –
6 | NS(=O)(=O)c1ccc(NC(=O)CCC(=O)O)cc1 | inactive | inactive | inactive | inactive | inactive | inactive | inactive | inactive | inactive | inactive | inactive | inactive | inactive | inactive | inactive | – | – | –
7 | CNS(=O)(=O)CCc1ccc2[nH]cc(C3CCN(C)CC3)c2c1 | inactive | inactive | inactive | inactive | inactive | inactive | – | inactive | inactive | inactive | – | inactive | inactive | inactive | inactive | – | – | –
8 | CCOC(=O)CC(=O)c1ccccc1 | inactive | inactive | inactive | inactive | inactive | inactive | inactive | inactive | inactive | inactive | inactive | inactive | inactive | inactive | inactive | – | – | –
